Source: PubChem BioAssay (NCI)
The panel holds about 79,000 compounds, 15% with a hit somewhere; the sample as a whole holds those more often. Unmarked numbers belong to inactive results. Active and inactive are the calls of the source. Cut-off read from the data, not from the text of the source: active = growth inhibition above about 70%; inactive = the rest.

Tests used:
[1] = NCI Yeast Anticancer Drug Screen. Data for the rad52 strain (AID 147);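 note: 0% = growth of vehicle-treated control cultures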; conditions: S. cerevisiae rad52 mutant growth inhibition, hits give high values
How it was run: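 Read-out: growth inhibition versus vehicle-treated controls. Cells were a DNA repair-deficient yeast strain treated with compounds.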

[2] = NCI Yeast Anticancer Drug Screen. Data for the wt1 strain (AID 149);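 note: 0% = growth of vehicle-treated wt1 cultures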; conditions: S. cerevisiae wt1 strain (SPY 50644) growth inhibition, hits give high values
How it was run: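 Readout: yeast growth inhibition, normalised to vehicle controls, in the wt1 strain exposed to test compounds.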

[3] = NCI Yeast Anticancer Drug Screen. Data for the rad50EPP+ strain (AID 151);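 note: 0% = growth of vehicle-treated control cultures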; conditions: S. cerevisiae rad50 mutant strain, hits give high values
How it was run: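 Growth inhibition read against vehicle controls in rad50EPP+ yeast, a strain altered in DNA damage repair, after compound exposure.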

[4] = NCI Yeast Anticancer Drug Screen. Data for the mgt1 strain (AID 153); conditions: S. cerevisiae mgt1 mutant growth inhibition, hits give high values
How it was run: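 mgt1 yeast grown with test compound; read-out is growth inhibition versus vehicle-treated cultures.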

[5] = NCI Yeast Anticancer Drug Screen. Data for the rad50 strain (AID 155);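 note: 0% = growth of vehicle-only cultures of the same strain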; conditions: S. cerevisiae rad50 strain growth inhibition, hits give high values
How it was run: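 Compounds were tested on a yeast strain with an engineered DNA damage repair alteration; the reported value is growth inhibition normalised to vehicle treatment.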

[6] = NCI Yeast Anticancer Drug Screen. Data for the mec2-1 strain (AID 157); conditions: S. cerevisiae mec2-1 strain, hits give high values
How it was run: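 Yeast mec2-1 mutant treated with compound. Readout: growth inhibition vs vehicle controls.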

[7] = NCI Yeast Anticancer Drug Screen. Data for the rad14 strain (AID 159);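 note: 0% = growth of vehicle-treated control cultures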; conditions: S. cerevisiae rad14 strain growth inhibition, hits give high values
How it was run: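 Compound-treated yeast with a defined DNA-repair lesion; growth inhibition normalised to vehicle-treated cultures.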

[8] = at 5.0 µM (retest, dose inferred, filed as 0.5)
[9] = at 50.0 µM (retest, dose inferred, filed as 5.0)

## COc1ccc2c(c1)CCCC(Br)C2=O (stereo unspecified)
[1]; at 1.2 µM
  growth inhibition: 12%
[1]; at 3.7 µM
  growth inhibition: 17%
[1]; at 11.0 µM
  growth inhibition: 27%
[1]; at 33.0 µM
  growth inhibition: 64%
[1]; at 100.0 µM
  growth inhibition: 98% (active)
[2]; at 1.2 µM
  growth inhibition: 14%
[2]; at 3.7 µM
  growth inhibition: 0%
[2]; at 11.0 µM
  growth inhibition: 17%
[2]; at 33.0 µM
  growth inhibition: 51%
[2]; at 100.0 µM
  growth inhibition: 98% (active)
[3]; at 1.2 µM
  growth inhibition: 5%
[3]; at 3.7 µM
  growth inhibition: 28%
[3]; at 11.0 µM
  growth inhibition: 30%
[3]; at 33.0 µM
  growth inhibition: 67%
[3]; at 100.0 µM
  growth inhibition: 97% (active)
[4]; at 1.2 µM
  growth inhibition: 26%
[4]; at 3.7 µM
  growth inhibition: 23%
[4]; at 11.0 µM
  growth inhibition: 36%
[4]; at 33.0 µM
  growth inhibition: 78% (active)
[4]; at 100.0 µM
  growth inhibition: 98% (active)
[5]; at 1.2 µM
  growth inhibition: 30%
[5]; at 3.7 µM
  growth inhibition: 28%
[5]; [8]
  growth inhibition: 11%
[5]; at 11.0 µM
  growth inhibition: 31%
[5]; at 33.0 µM
  growth inhibition: 70% (active)
[5]; [9]
  growth inhibition: 48%
[5]; at 50.0 µM
  growth inhibition: 37.4%
[5]; at 100.0 µM
  growth inhibition: 98% (active)
[6]; at 1.2 µM
  growth inhibition: 38%
[6]; at 3.7 µM
  growth inhibition: 41%
[6]; [8]
  growth inhibition: -13%
[6]; at 11.0 µM
  growth inhibition: 54%
[6]; at 33.0 µM
  growth inhibition: 71% (active)
[6]; [9]
  growth inhibition: 78% (active)
[6]; at 50.0 µM
  growth inhibition: 86.2% (active)
[6]; at 100.0 µM
  growth inhibition: 97% (active)
[7]; at 1.2 µM
  growth inhibition: 3%
[7]; at 3.7 µM
  growth inhibition: 2%
[7]; at 11.0 µM
  growth inhibition: 14%
[7]; at 33.0 µM
  growth inhibition: 64%
[7]; at 100.0 µM
  growth inhibition: 98% (active)
